This is one part of a sample in which hits are shown more often than they occur.
Pf apPOL inh: Pf-apPOL inhibitors, biochemical, fluorescence; inhibition, % at 10 µM; AID 1794808, 2022; 0.25% of 210,000 active; Recombinant Pf-apPOL, molecular beacon fluorescence, 1.5 h
mHTT-CaM PPI inh: mutant huntingtin-calmodulin interaction inhibitors – biochemical, AlphaScreen, primary screen; P42858; AlphaScreen His-mHTT/GST-CaM binding, luminescence; inhibition, % at 15 µM; 3.6% of 190,000 active; AID 1671202, 2021;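 further: 0% = both proteins with DMSO and 100% = one protein alone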
* = called active by the depositor; i = inactive; nt = no result shown; ! = repeats disagree. No stated cut-off is given here; in the data, active means inhibition above about 50%; inactive means the rest.

SMILES | Pf apPOL inh | mHTT-CaM PPI inh
Cc1ncc(CO)c2cc(-c3nnc(Nc4ccc(C(F)(F)F)cc4)s3)c(=O)oc12 | -5 | -2
CCOc1ncccc1CNC(=O)c1n[nH]c2c1CCCC2 | -6 | -4
O=C(CCSc1ccccc1)NCCOc1ccc(-c2ccccn2)nn1 | 3 | 100*
COCOCCn1cc(CN2CCS(=O)(=O)N(Cc3ccc(-c4ccc(Cl)cc4)cc3)C(C(C)C)C2=O)nn1 (stereo not drawn) | -29 | 42
Cc1ccc(C(=O)NCc2ccc3c(c2)ncn3C)s1 | 3 | 0
CN1CCOc2ccc(NS(=O)(=O)C3CCCCC3)cc2C1=O | -5 | -3
O=C1OCCN1C(=O)[C@H]1[C@H](c2ccc(Cl)cc2)C(c2ccccc2)=NN1c1ccccc1 | -8 | -9
CCCOc1ccc(CN2CCCC2c2cc(C)on2)cc1OC (stereo not drawn) | -7 | 9
Oc1ccc(N=Cc2ccc(OCc3ccccc3)cc2)cc1 | 0 | 35
COc1ccc(NC(=O)C2CCCN(c3nnc4cccc(C)n34)C2)c(C)c1 (stereo not drawn) | 2 | 8
Cc1ccc(CC(=O)N2CCc3c(c(C(=O)NCc4ccc(Cl)cc4)nn3C)C2)cc1 | -6 | 78*
COc1cc2c(cc1OC)C(C(=O)NCc1cccnc1)C1c3ccccc3CCN1C2=O (stereo not drawn) | -4 | -5
O=C(Nc1ccccc1)c1nc[nH]c1C(=O)Nc1ccccc1 | -8 | -7
NC(=O)CSc1nnc(N2CCN(C(=O)Cc3c[nH]c4ccccc34)CC2)s1 | -7 | -14
CC(C)c1cc(C2CCCN2Cc2ccccc2O)on1 (stereo not drawn) | -2 | -21
COc1ccccc1NC(=O)CSc1nnc2cc(C)c3ccccc3n12 | 9 | -10
CO/N=C/c1c(Sc2ccc(Cl)cc2)nc2ccccn2c1=O | -3 | i
Cc1nc2c(C(=O)NC3CCCCC3)cnn2c(C)c1Cc1ccccc1Cl | -2 | 2
Cc1ccc2c(c1)-c1c(ssc1=S)C(C)(C)N2C | nt | 93*
CN(C)CCNC(=O)C1CCN(c2nc3ccc(-c4ccccc4F)nc3s2)CC1 | -5 | 11
NCCCCCCNc1nc2c(=O)[nH]cnc2n1C1OC(CO)C(O)C1O (stereo not drawn) | nt | -5
CN1CCN(S(=O)(=O)c2cccc(C(F)(F)F)c2)CC1c1ccc(F)cc1 (stereo not drawn) | -2 | -8
CCc1ccc(C2(O)CC(C(F)(F)F)=NN2C(=O)c2ccc([N+](=O)[O-])cc2)cc1 (stereo not drawn) | 8 | 81*
COc1ccc(-c2csc(Nc3ccc(C)cn3)n2)cc1 | -1 | 10
COc1cccc(C(=O)N2CCc3nc(-c4ccc(Cl)cc4)ncc3C2)c1 | -7 | 1
SMILES | Pf apPOL inh | mHTT-CaM PPI inh
COc1cc2nc(NC(=O)c3ccc(C(F)(F)F)nc3C)sc(=O)c2cc1OC | -13 | nt
COc1ccc(C2C(C#N)=C(N)Oc3n[nH]c(-c4ccc(OC)c(OC)c4)c32)cc1O (stereo not drawn) | -1 | 10
CCCCNc1ncnc2c1c(-c1ccccc1)cn2-c1ccccc1 | 0 | 38
Cc1ccc(-n2cc(-c3ccc4c(c3)OCO4)[nH]c2=O)cc1Cl | -8 | 86*
COc1ccccc1C(=O)N1CCN=C1N1CCN(c2cccc(Cl)c2)CC1 | 0 | 48
CCNC(=O)N1CC(C(=O)N2CCOCC2)CCC1c1ccc(F)c(C)c1 (stereo not drawn) | 0 | 2
CC(C)(C)C1CCc2c(sc3c2C(=O)NC(c2ccc(O)c([N+](=O)[O-])c2)N3)C1 (stereo not drawn) | -5 | 59*
CCC(=O)N1CCc2sc(C(=O)NCc3cccc(OC)c3)cc2C1 | -1 | 11
CC(=O)N1CCCC1c1nc2cc(-c3ccc(N(C)C)cc3)ccc2o1 (stereo not drawn) | -10 | 86*
Cc1nc(NC2CCCCC2)c2oc3ccccc3c2n1 | 2 | 19
C=CCN(CC=C)C(=O)Nc1ccc2nc(C)c(C)nc2c1 | 0 | 0
COc1cc2c(cc1N)OCO2 | nt | 54*
CC1CN(C/C=C/c2ccccc2)CC(C)O1 (stereo not drawn) | 10 | -4
COc1ccc(NC(=O)C(c2cc3c(cc2[N+](=O)[O-])OCO3)N(C)Cc2ccccc2)cc1 (stereo not drawn) | -7 | 61*
O=C(COc1ccc(Cl)cc1)Nc1cccc(-c2nc3ncccc3o2)c1 | -7 | 50*!
O=C(Nc1cccc(F)c1)c1ccc([N+](=O)[O-])cc1Cl | -6 | 3
Cc1ccccc1NCN1C(=O)S/C(=C\c2ccccc2)C1=O | 0 | 53*
Nc1nonc1-c1noc(-c2ccc[nH]c2=O)n1 | nt | 4
CCOC(=O)C1CCCCN1S(=O)(=O)c1ccc2[nH]c3c(c2c1)CCCC3 (stereo not drawn) | 4 | 62*
Cc1ccc(CNC(=O)C2(C)CCCN(C(=O)Nc3ccccc3Cl)C2)cc1 (stereo not drawn) | -7 | 6
Cc1ccc(NC(=O)c2cc3nc(-c4ccc(Cl)cc4)cc(C)n3n2)cc1C | -2 | -8
CC(=O)Nc1ccc(-c2noc(C3CCCN(C(=O)c4cc5ccccc5[nH]4)C3)n2)cc1 (stereo not drawn) | -2 | -4
O=C(c1ccc(Oc2ccccc2)cc1)N1CC(c2nc3ccccc3[nH]2)C1 | -28 | 100*
COc1ccc(C2=N/C(=C\c3ccc(C)o3)C(=O)O2)cc1 | 0 | -2
COc1cc(C=C2SC(=S)N(c3ccc(O)cc3)C2=O)cc(OC)c1OC | -3 | 20
SMILES | Pf apPOL inh | mHTT-CaM PPI inh
O=C(O)C1CCCCN1C(=O)c1ccccc1 (stereo not drawn) | 0 | -4
O=C(NC(C(=O)N1CCCCC1)C12CC3CC(CC(C3)C1)C2)c1ccc(Cl)cc1 (stereo not drawn) | -6 | -2
CCOc1ccc(-n2ccn3cc(-c4ccc(OC)cc4)nc3c2=O)cc1 | -2 | -5
Fc1cccc(NCc2ccc3c(c2)OCO3)c1 | -8 | -12
O=C1CC(c2ccc3c(c2)OCO3)CC2=C1C(c1ccc(C(F)(F)F)cc1)Nc1ccccc1N2 (stereo not drawn) | 2 | 62*
COc1cc(C2=NC(=CC=Cc3ccccc3)C(=O)O2)cc(OC)c1OC | -10 | nt
COc1ccccc1C=C1Oc2c(ccc3c2CN(Cc2ccccn2)CO3)C1=O | -35 | -2
CCOc1ccc(C2=C/C(=C\c3cccs3)C(=O)O2)cc1 | 52* | 9
CC(C)N1CC2=C(OC(N)=C(C#N)C2c2cccs2)/C(=C/c2cccs2)C1 (stereo not drawn) | nt | 66*
COc1ccccc1N=Cc1cc(OC)c(OCc2ccccc2)cc1[N+](=O)[O-] | -12 | 95*
CCOC(=O)C(C)Oc1ccc2cc(-c3ccccc3)c(=O)oc2c1 (stereo not drawn) | -2 | -20
O=C(c1cc(F)ccc1F)N1CCC(n2nc(-c3ccsc3)ccc2=O)CC1 | 0 | 98*
COc1ccccc1N1CCN(CC(O)COC2CC3CCC2(C)C3(C)C)CC1 (stereo not drawn) | 5 | 20
